Experiment [1] in a line: ATG_TGFb_CIS: Attagene CIS-FACTORIAL HepG2 Assay for human Transforming Growth Factor (TGF) (AID 2282967; active = hit-call score of the fitted dose curve at least 0.9, where 1 is the maximum; inactive = score below 0.9). Conditions: HepG2 Attagene CIS TGFb reporter, mRNA transcription; actives raise or lower the signal. An outline of the steps:
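Bidirectional fitting relative to DMSO gave the endpoint. Underlying data: reporter mRNA from HepG2 cells carrying transiently transfected cis-regulated reporter constructs, harvested 24 h after dosing and analyzed by RT-PCR and capillary electrophoresis.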

The target of experiment [2] is Steroid hormone receptor ERR1 (Homo sapiens) (UniProt P11474). Description: ATG_ERRa_TRANS: Attagene TRANS-FACTORIAL HepG2 Assay for human Estrogen-Related Receptor alpha (ERRa) (AID 2282971). As to conditions: HepG2 Attagene TRANS reporter, ERRa transactivation. An outline of the steps: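 HepG2 cells transiently transfected with GAL4-UAS reporter units and chimeric NR-Gal4 constructs; after 24 hour compound incubation, reporter mRNA quantified by RT-PCR, fluorescent labelling and capillary electrophoresis, gain of signal versus DMSO.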

Experiment [3] deals with X-box-binding protein 1 (Homo sapiens) (UniProt P17861). The experiment is described as follows: ATG_Xbp1_CIS: Attagene CIS-FACTORIAL HepG2 Assay for human X-box Binding Protein 1 (XBP1) (AID 2282972; active = hit-call score of the fitted dose curve at least 0.9, where 1 is the maximum; inactive = score below 0.9). As to conditions: HepG2 XBP1 cis-element reporter, Attagene multiplex; actives raise or lower the signal. The method in brief: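 Reporter transcripts were quantified by RT-PCR with fluorescent primer extension and capillary electrophoresis after 24 h chemical exposure. Cells: transiently transfected HepG2 carrying cis-regulated reporter constructs; data fitted bidirectionally relative to DMSO.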
X-box-binding protein 1 (Homo sapiens), sequence (P17861 whole entry, looked up): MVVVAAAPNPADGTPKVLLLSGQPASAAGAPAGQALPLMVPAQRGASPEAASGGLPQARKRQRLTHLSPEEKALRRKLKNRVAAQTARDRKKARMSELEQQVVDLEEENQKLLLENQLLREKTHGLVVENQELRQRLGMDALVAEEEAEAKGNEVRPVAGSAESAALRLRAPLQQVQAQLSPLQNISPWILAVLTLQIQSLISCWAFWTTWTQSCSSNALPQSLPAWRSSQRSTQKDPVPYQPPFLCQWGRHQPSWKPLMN

Experiment [4] in a line: ATG_M_19_TRANS: Attagene TRANS-FACTORIAL HepG2 Assay for M19 Transcription Factor (Internal Marker) (AID 2282974). As to conditions: HepG2 Attagene TRANS-FACTORIAL M19 internal marker reporter. An outline of the steps:
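Multiplexed TRANS format: HepG2 liver cells bearing transient GAL4-UAS reporter units, chemical treatment 24 h, reporter transcripts quantified by RT-PCR plus capillary electrophoresis. DMSO defines baseline.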

For experiment [5], the target named is Estrogen-related receptor gamma (Homo sapiens) (UniProt P62508). Description: ATG_ERRg_TRANS: Attagene TRANS-FACTORIAL HepG2 Assay for human Estrogen-Related Receptor gamma (ERRg) (AID 2282977).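 Also: hits increase reporter signal over DMSO so potencies reflect activators.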 As to conditions: HepG2 Attagene TRANS reporter, ERRg transactivation. The method in brief: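 Exogenous NR-Gal4 chimera activity measured as reporter transcript induction after 24 h in transiently transfected HepG2 cells. RNA reverse-transcribed, PCR-amplified, 6-FAM-labelled and resolved by capillary electrophoresis; increase over DMSO baseline.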

For experiment [6], the target named is Oxysterols receptor LXR-alpha (Homo sapiens) (UniProt Q13133). The experiment is described as follows: ATG_LXRa_TRANS: Attagene TRANS-FACTORIAL HepG2 Assay for human Liver X Receptor alpha (LXRa) (AID 2282980). Conditions: HepG2 Attagene TRANS reporter, LXRa transactivation. The method in brief:
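HepG2 cells transiently transfected with GAL4-UAS reporter units for chimeric NR-Gal4 proteins, exposed to chemicals for 24 h. Reporter mRNA quantified by RT-PCR and capillary electrophoresis; gain of signal fitted relative to DMSO.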

In experiment [7] the target is Hepatocyte nuclear factor 4-alpha (Homo sapiens) (UniProt P41235). The experiment is described as follows: ATG_HNF4a_TRANS: Attagene TRANS-FACTORIAL HepG2 Assay for human Hepatocyte Nuclear Factor 4 alpha (HNF4a) (AID 2282982). Conditions: HepG2 HNF4a transactivation reporter, mRNA readout. The method in brief: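 Endpoint reflects transcriptional activation of a GAL4-UAS reporter by an HNF4a-GAL4 chimera in transfected HepG2 cells, 24 h post-dosing. Fluorescence from RT-PCR products separated by capillary electrophoresis; DMSO baseline.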
Hepatocyte nuclear factor 4-alpha (Homo sapiens), sequence (P41235 whole entry, looked up, the tested form may be a part): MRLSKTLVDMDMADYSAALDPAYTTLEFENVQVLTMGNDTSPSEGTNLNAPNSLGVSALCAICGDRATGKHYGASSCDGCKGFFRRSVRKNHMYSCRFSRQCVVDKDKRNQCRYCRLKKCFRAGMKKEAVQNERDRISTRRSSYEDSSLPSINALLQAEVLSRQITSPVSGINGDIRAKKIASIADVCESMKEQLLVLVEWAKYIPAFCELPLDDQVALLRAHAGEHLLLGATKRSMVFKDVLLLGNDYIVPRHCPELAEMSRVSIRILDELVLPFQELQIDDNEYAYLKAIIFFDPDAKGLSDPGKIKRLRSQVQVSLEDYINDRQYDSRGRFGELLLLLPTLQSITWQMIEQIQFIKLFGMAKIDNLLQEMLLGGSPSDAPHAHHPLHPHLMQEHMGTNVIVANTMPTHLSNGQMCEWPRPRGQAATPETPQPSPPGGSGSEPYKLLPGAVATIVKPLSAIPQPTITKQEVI

Experiment [8] in a line: ATG_M_06_TRANS: Attagene TRANS-FACTORIAL HepG2 Assay for M06 Transcription Factor (Internal Marker) (AID 2282983). As to conditions: HepG2 Attagene TRANS M06 internal marker reporter. An outline of the steps:
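mRNA levels of a reporter transcript, quantified as FAM fluorescence on capillary electrophoresis, served as readout. HepG2 cells expressing exogenous GAL4-chimera reporter constructs were exposed for 24 h. Gain of signal over DMSO was evaluated.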

Experiment [9] in a line: ATG_M_32_TRANS: Attagene TRANS-FACTORIAL HepG2 Assay for M32 Transcription Factor (Internal Marker) (AID 2282984). Conditions: HepG2 Attagene TRANS M32 internal marker reporter. The method in brief: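 Internal-marker readout from a multiplexed transcription reporter panel. HepG2 cells were transfected with GAL4-UAS reporter units, treated 24 hours, and reporter transcript levels determined by fluorescence after RT-PCR and capillary separation.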

The target in experiment [10] is Transcriptional activator Myb (Homo sapiens) (UniProt P10242). The experiment is described as follows: ATG_Myb_CIS: Attagene CIS-FACTORIAL HepG2 Assay for human Myeloblastosis (Myb) Proto-Oncogene Transcription Factor (AID 2282986; active = hit-call score of the fitted dose curve at least 0.9, where 1 is the maximum; inactive = score below 0.9). Conditions: HepG2 Attagene CIS-FACTORIAL Myb reporter transcription; actives raise or lower the signal. An outline of the steps:
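Using HepG2 liver cells bearing transiently transfected cis-promoter reporter constructs, the assay measures induction or loss of reporter mRNA after 24 hours of dosing. Detection used fluorescently labeled RT-PCR products separated by capillary electrophoresis.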

Experiment [11] addresses Nuclear respiratory factor 1 (Homo sapiens) (UniProt Q16656). The experiment is described as follows: ATG_NRF1_CIS: Attagene CIS-FACTORIAL HepG2 Assay for human Nuclear Respiratory Factor 1 (NRF1) Orphan Gene (AID 2282987; active = hit-call score of the fitted dose curve at least 0.9, where 1 is the maximum; inactive = score below 0.9). As to conditions: HepG2 NRF1 cis-element reporter, Attagene multiplex; actives raise or lower the signal. An outline of the steps: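 Reporter mRNA induction or loss in HepG2 cells after 24 h dosing; cis-regulated reporter constructs report endogenous transcription-factor activity. Quantified by RT-PCR/capillary electrophoresis fluorescence, DMSO-referenced.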

Experiment [12] addresses Glucocorticoid receptor (Homo sapiens) (UniProt P04150). Description: ATG_GR_TRANS: Attagene TRANS-FACTORIAL HepG2 Assay for human Glucocorticoid Receptor (GR) (AID 2282978).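 Also: activators score as hits since higher reporter transcript over DMSO is fitted.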 Conditions: HepG2 Attagene TRANS GR reporter, mRNA transcription. An outline of the steps:
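Transiently transfected HepG2 cells express chimeric NR-GAL4 proteins acting on GAL4-UAS reporter units. Compounds are applied for 24 h. mRNA induction over DMSO is measured by capillary electrophoresis.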

Experiment [13] has as its target Bile acid receptor (Homo sapiens) (UniProt Q96RI1). Description: ATG_FXR_TRANS: Attagene TRANS-FACTORIAL HepG2 Assay for Farnesoid X Receptor (FXR) (AID 2282979).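 Also: hits raise reporter mRNA above DMSO so AC50 marks FXR activation.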 As to conditions: HepG2 Attagene TRANS FXR-GAL4 reporter transcription. An outline of the steps:
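HepG2 cells were transiently transfected with GAL4-UAS reporters driven by chimeric NR-Gal4 proteins and dosed for 24 h. Reporter mRNA was quantified by RT-PCR, fluorescent labelling, HpaI digestion and capillary electrophoresis, with gain of signal scored versus DMSO.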

The target of experiment [14] is Nuclear receptor subfamily 4 group A member 2 (Homo sapiens) (UniProt P43354). Description: ATG_NURR1_TRANS: Attagene TRANS-FACTORIAL HepG2 Assay for human Nuclear Receptor Related Protein 1 (NURR1) (AID 2282985). As to conditions: HepG2 Attagene TRANS reporter, mRNA readout. An outline of the steps:
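Endpoint: reporter mRNA increase relative to DMSO. HepG2 cells transfected with reporter units, treated 24 h; RNA processed by RT-PCR, labelling, HpaI digestion and capillary electrophoresis.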

The nature of experiment [15]: ATG_GAL4_TRANS: Attagene TRANS-FACTORIAL HepG2 Assay for GAL4 (Internal Marker) (AID 2282976). Conditions: HepG2 Attagene TRANS GAL4 internal marker reporter. An outline of the steps:
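Background-control readout: GAL4-UAS reporter transcript in transiently transfected HepG2 cells after 24 h compound exposure. Measured by RT-PCR, 6-FAM primer extension, HpaI digest and capillary electrophoresis; gain-of-signal fit versus DMSO.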

For experiment [16], the target named is Estrogen receptor (Homo sapiens) (UniProt P03372). Description: ATG_ERa_TRANS: Attagene TRANS-FACTORIAL HepG2 Assay for human Estrogen Receptor alpha (ERa) (AID 2282970). As to conditions: HepG2 Attagene TRANS ERa GAL4 reporter, mRNA. The method in brief:
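Gal4-fusion ERa transactivation, measured as reporter transcript level in transiently transfected HepG2 cells. Exposure 24 h; RT-PCR plus capillary electrophoresis with fluorescence detection.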

Experiment [17] addresses Oxysterols receptor LXR-beta (Homo sapiens) (UniProt P55055). The experiment is described as follows: ATG_LXRb_TRANS: Attagene TRANS-FACTORIAL HepG2 Assay for human Liver X Receptor beta (LXRb) (AID 2282981). Conditions: HepG2 Attagene TRANS GAL4-LXRb reporter, mRNA. The method in brief: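 Multiplexed reporter assay, HepG2, 24 h dosing. Fluorescence of labelled RT-PCR products after capillary electrophoresis gives transcript level; positive fitting direction relative to DMSO.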

Outcome and AC50 data for 9 compounds are collected here from PubChem BioAssay (EPA / NIEHS).

Inconclusive results are not listed. Some structures have more than one record in an assay (separate samples or runs), and their calls can disagree. Calls of active or inactive are those of the source. The calls were made as follows, unless noted: active = hit-call score of the fitted dose curve at least 0.9, where 1 is the maximum; inconclusive = response in the unintended direction; inactive = score below 0.9.

Glucocorticoid receptor (Homo sapiens), sequence (P04150 whole entry, looked up, the tested form may be a part): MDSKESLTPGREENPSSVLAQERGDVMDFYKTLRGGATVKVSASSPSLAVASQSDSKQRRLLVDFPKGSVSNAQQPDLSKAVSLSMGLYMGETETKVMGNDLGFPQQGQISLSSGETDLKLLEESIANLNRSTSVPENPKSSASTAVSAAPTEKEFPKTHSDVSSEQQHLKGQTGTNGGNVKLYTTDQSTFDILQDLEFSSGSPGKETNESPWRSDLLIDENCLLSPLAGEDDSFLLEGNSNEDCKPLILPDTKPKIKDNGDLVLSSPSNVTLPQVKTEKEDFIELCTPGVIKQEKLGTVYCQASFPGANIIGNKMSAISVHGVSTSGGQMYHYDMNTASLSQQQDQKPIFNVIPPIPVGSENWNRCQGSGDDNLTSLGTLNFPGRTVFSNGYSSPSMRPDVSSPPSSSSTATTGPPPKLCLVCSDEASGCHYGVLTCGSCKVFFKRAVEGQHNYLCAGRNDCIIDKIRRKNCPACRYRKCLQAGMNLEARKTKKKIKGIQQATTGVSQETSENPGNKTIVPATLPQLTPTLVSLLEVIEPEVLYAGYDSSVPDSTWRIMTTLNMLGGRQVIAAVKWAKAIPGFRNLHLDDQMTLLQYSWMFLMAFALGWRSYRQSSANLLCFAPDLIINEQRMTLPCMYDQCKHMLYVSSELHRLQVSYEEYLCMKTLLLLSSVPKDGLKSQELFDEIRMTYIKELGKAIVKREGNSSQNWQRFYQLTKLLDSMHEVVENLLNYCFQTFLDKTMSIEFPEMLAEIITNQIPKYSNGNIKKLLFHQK
Oxysterols receptor LXR-alpha (Homo sapiens), sequence (Q13133 whole entry, looked up, the tested form may be a part): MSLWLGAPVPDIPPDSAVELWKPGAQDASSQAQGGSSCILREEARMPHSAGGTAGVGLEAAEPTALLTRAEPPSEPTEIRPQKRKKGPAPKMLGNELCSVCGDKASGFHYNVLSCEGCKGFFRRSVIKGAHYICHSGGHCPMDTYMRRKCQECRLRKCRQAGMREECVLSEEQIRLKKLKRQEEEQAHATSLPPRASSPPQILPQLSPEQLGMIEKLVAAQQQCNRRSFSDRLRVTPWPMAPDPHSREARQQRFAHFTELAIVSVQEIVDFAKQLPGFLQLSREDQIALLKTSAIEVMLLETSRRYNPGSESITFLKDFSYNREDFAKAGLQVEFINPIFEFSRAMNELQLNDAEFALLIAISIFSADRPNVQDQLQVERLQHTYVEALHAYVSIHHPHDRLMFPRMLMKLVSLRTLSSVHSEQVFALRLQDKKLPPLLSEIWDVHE
Nuclear respiratory factor 1 (Homo sapiens), sequence (Q16656 whole entry, looked up): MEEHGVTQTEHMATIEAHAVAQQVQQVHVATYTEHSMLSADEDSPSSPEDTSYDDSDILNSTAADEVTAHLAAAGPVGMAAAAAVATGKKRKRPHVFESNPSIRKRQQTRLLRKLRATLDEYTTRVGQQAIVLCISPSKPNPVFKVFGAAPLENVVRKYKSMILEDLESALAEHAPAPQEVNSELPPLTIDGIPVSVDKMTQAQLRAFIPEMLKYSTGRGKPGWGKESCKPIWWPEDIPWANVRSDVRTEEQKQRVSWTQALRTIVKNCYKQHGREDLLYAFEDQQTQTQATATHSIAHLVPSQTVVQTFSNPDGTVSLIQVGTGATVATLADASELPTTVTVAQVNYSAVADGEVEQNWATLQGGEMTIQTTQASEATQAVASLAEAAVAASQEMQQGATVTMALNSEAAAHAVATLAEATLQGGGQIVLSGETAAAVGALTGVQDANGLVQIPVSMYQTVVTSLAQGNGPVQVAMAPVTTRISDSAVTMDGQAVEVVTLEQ
Transcriptional activator Myb (Homo sapiens), sequence (P10242 whole entry, looked up): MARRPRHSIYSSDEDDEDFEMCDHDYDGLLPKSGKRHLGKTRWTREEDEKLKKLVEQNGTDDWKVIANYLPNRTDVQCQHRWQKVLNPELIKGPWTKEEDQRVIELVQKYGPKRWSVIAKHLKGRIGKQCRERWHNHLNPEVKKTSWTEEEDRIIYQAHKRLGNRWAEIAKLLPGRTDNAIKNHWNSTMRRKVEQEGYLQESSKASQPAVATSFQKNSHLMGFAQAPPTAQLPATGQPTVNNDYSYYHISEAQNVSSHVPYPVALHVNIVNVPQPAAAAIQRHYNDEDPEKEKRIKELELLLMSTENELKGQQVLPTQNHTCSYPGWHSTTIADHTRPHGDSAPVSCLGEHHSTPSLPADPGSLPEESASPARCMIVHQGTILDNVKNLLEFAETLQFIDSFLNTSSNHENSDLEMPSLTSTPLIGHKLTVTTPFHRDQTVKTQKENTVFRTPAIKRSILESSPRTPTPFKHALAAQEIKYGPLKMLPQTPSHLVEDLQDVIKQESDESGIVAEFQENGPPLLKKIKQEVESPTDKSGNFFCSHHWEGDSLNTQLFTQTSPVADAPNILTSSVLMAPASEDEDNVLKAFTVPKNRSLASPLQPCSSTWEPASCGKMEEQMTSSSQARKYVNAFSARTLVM
Nuclear receptor subfamily 4 group A member 2 (Homo sapiens), sequence (P43354 whole entry, looked up): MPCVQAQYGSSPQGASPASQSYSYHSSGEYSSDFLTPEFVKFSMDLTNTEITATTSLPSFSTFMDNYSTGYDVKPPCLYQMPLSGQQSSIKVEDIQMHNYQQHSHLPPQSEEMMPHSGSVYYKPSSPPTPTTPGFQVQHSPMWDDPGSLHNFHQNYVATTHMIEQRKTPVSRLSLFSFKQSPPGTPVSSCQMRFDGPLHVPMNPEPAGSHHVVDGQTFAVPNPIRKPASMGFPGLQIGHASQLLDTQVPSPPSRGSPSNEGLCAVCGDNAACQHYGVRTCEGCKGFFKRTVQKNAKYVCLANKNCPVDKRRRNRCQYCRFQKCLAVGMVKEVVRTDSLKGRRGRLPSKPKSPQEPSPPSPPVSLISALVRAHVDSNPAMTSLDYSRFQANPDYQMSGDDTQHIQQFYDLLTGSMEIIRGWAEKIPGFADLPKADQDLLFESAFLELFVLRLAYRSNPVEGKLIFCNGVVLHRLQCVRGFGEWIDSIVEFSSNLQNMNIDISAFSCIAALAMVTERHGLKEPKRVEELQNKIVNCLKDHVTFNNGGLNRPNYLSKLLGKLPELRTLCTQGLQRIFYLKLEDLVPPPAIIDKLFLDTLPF
Bile acid receptor (Homo sapiens), sequence (Q96RI1 whole entry, looked up, the tested form may be a part): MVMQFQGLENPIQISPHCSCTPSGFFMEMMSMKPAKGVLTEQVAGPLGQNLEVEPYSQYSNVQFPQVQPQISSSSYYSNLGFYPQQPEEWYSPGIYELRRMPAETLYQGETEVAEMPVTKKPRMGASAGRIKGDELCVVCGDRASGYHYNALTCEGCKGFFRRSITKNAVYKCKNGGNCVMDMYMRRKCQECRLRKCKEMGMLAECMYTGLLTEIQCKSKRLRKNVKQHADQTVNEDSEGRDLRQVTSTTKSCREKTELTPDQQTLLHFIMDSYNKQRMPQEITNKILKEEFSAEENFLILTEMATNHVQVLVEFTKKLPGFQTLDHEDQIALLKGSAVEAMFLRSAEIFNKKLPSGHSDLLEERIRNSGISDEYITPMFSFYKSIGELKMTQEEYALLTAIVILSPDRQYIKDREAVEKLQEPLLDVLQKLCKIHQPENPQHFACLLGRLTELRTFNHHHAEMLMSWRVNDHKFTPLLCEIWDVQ
Estrogen receptor (Homo sapiens), sequence (P03372 whole entry, looked up, the tested form may be a part): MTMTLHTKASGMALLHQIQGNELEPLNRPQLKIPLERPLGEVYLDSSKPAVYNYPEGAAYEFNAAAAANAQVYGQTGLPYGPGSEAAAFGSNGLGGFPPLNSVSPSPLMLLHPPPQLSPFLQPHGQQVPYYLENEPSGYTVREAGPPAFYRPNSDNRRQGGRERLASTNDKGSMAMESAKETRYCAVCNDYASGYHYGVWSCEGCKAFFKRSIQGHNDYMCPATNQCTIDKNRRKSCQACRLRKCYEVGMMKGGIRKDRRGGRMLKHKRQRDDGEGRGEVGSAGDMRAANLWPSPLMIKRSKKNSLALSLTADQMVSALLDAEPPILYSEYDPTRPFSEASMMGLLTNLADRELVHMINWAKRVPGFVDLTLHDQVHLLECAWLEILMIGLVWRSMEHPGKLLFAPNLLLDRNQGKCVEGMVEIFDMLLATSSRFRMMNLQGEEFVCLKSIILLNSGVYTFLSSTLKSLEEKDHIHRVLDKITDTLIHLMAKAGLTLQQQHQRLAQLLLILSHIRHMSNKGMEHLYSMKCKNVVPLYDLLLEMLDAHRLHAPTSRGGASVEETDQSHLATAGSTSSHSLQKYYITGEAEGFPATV

Turning to `Cl[C@H]1OCCO[C@@H]1Cl`, the call in [1], in experiment [2], in experiment [3], in experiment [4], in [5] and in experiment [6] was inactive. Also, the result in [7], in [8], in experiment [9], in experiment [10] and in experiment [11] was inactive.

For orientation: AC50 means the concentration giving half of the maximal activity seen. As to `CC(C)CC(C)(c1ccc(O)cc1)c1ccc(O)cc1`, the outcome in experiment [1], in experiment [12], in experiment [8], in experiment [14], in experiment [10] and in experiment [11] was inactive. In addition, the AC50 in [3] is 8.52 µM (active); in [13], 7.12 µM (active).

In the case of `Oc1cc(Cl)c(Cl)cc1Cl`, the compound was called inactive in experiment [1], in experiment [4], in [15], in [8], in experiment [9] and in experiment [10]. In addition, the result in [11] was inactive. The AC50 in experiment [3] is 59 µM (active).

Regarding `C=CC(F)(C(F)(F)F)C(F)(F)C(F)(F)F` (centres undefined), the compound was called inactive in experiment [1], in [2], in experiment [3], in experiment [13], in experiment [6] and in experiment [8]. Also, the compound was classed as inactive in [10] and in experiment [11].

As for `CCC[N+](CCC)(CCC)CCC`, the result in [1], in experiment [2], in [3], in experiment [4], in experiment [15] and in experiment [8] was inactive. The compound was classed as inactive in experiment [9], in experiment [10] and in experiment [11].

Take `O=[N+]([O-])c1ccccc1O`: the compound was classed as inactive in [1], in experiment [2], in [3], in [4], in experiment [15] and in experiment [12]. Besides, the compound was classed as inactive in [6], in [7], in experiment [8], in [9], in [14] and in [10]. Moreover, in experiment [11], the compound was called inactive.

For the compound `CCCCOC(C)=O`, the compound was called inactive in experiment [1], in [16], in experiment [3], in experiment [4], in experiment [15] and in experiment [13]. Also, the call in experiment [6], in experiment [17], in [7], in experiment [8], in experiment [9] and in experiment [10] was inactive. Also, the call in experiment [11] was inactive. For the same compound, in [10], the AC50 was 100 µM (active).

Take `Clc1ccc(C(Cl)(Cl)Cl)cn1`: the compound was classed as inactive in experiment [1], in experiment [16], in [3], in [12], in [7] and in experiment [8]. The compound was called inactive in experiment [14], in [10] and in experiment [11].

Turning to `c1ccc(-c2cccc(-c3ccccc3)c2)cc1`, the AC50 is 56.6 µM (active) in [1], 27.3 µM (active) in [16] and 27.8 µM (active) in experiment [14]. The compound was classed as inactive in experiment [3], in [4], in experiment [13], in experiment [6], in experiment [10] and in experiment [11].
